Bioassay records as filed in PubChem.
DAX1 inh-1: DAX1 (NR0B1) inhibitors, primary screen, cell-based, HEK293, Gal4-DAX1, luciferase luminescence; Nuclear receptor subfamily 0 group B member 1 (Homo sapiens), P51843; HEK293 Gal4-DAX1 luciferase reporter; inhibition, % at 6.75 µM; hit rate 0.99% among 340,000;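 active = inhibition above the mean over all tested compounds plus 3 SD, cut at about 4.2% in these data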;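 note: inhibition shows as a rise in luminescence from relieved DAX1 repression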
ssDAF-12 act: S. stercoralis DAF-12 nuclear receptor activators, primary screen, cell-based, luminescence, HEK293, GRIP1 co-expression, lit1-tk-luc; Nuclear hormone receptor DAF-12 (Strongyloides stercoralis); HEK293 ssDAF-12/GRIP1 lit1-tk-luc reporter; % of 3 µM dafachronic acid response; activation, % at 6.8 µM; hit rate 1% among 370,000; AID 652126, 2013;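 active = activation above the mean over all tested compounds plus 3 SD, cut at about 0.9% in these data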
hgDAF12 agonist: H. glycines DAF-12 receptor agonists, primary screen, cell-based, luminescence, HEK293, GAL4 fusion, UAS-luciferase; Nuclear hormone receptor DAF-12 (Heterodera glycines), GAL4 fusion; HEK293 GAL4-hgDAF12 UAS-luciferase reporter, agonist luminescence; normalized to butyrate control; activation, % at 6.8 µM; hit rate 1.8% among 370,000;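 active = activation above a cutoff set at the mean of all screened compounds plus 3 SD, cut at about 10% in these data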
AHR act: AHR activators, primary screen, cell-based, luminescence, luciferase reporter, human. AHR-responsive luciferase reporter cells. activation, % at 5 µM. hit rate 2.5% among 320,000. AID 2796, 2010; in the data active = activation above about 47%
hcDAF-12 act: H. contortus DAF-12 nuclear receptor activators, primary screen, cell-based, luminescence, HEK293, lit1-tk-luc reporter; activation, % at 6.8 µM; hit rate 1.4% among 370,000; HEK293 hcDAF-12 lit1-tk-luc reporter; 0% DMSO, 100% Δ7-dafachronic acid;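 active = activation above the mean of all tested compounds plus 3 SD, cut at about 5.5% in these data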
DAX1 inh-2: DAX1 (NR0B1) inhibitors on StAR promoter, primary screen, cell-based, luminescence, SF-1 (NR5A1), full-length DAX-1. HEK293T StAR-luciferase reporter, SF-1/DAX-1 repression relief. inhibition, % at 6.8 µM. hit rate 1.1% among 370,000;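 active = inhibition above the mean over all tested compounds plus 3 SD, cut at about 3.6% in these data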;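 note: higher inhibition means more luminescence from relief of DAX-1 repression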
DAX1 inh confirm: DAX1 (NR0B1) inhibitors relieving SF-1 repression, confirmation, cell-based, luminescence, HEK293T, full-length DAX-1, SF-1 activated StAR promoter; AID 652134, 2013; inhibition, % at 6.8 µM; shares compounds with DAX1 inh-2; hit rate 87% among 2,400; HEK293T StAR-promoter luciferase reporter, SF-1/DAX-1 repression;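 active = inhibition above the average of every tested compound plus 3 SD, cut at about 3.8% in these data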
SF1 mutant ctr: StAR reporter signal changes without DAX1, counter-screen for DAX1 inhibitor project, cell-based, luminescence, AF-2 mutant SF-1, transactivation; shares compounds with DAX1 inh-2; inhibition, % at 6.8 µM; hit rate 78% among 2,400; HEK293 StAR-luciferase, SF-1 AF2 mutant; AID 652136, 2013;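 active = inhibition above the mean of all tested compounds plus 3 SD, cut at about 3% in these data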
LXR ag: LXR agonists, Gal4 luciferase reporter, confirmation, counter-screen for hcDAF-12 agonist project, cell-based, luminescence, HEK293, H. contortus campaign | shares compounds with hcDAF-12 act | HEK293 Gal4-LXR tk-luc reporter, 24 h; normalized: DMSO 0%, positive control 100% | activation, % at 6.8 µM | 3,400 tested, under 10 active;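 active = mean percent activation of the reporter above a cutoff set as the average over tested compounds plus their standard deviation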
Target sequence (P55055 whole entry, looked up, the tested form may be a part): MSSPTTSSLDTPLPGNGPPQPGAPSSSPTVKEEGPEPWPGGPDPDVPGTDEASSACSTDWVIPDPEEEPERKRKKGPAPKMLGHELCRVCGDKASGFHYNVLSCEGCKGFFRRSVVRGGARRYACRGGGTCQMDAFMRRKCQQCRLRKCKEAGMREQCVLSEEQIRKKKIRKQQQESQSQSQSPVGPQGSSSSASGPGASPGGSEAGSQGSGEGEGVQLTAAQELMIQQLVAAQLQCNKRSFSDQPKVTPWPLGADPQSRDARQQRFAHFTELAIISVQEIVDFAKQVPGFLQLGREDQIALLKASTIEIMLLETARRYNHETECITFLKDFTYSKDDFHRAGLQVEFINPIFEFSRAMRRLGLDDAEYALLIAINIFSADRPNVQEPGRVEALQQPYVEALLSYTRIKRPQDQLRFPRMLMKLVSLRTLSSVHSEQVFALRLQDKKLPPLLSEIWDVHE
hcDAF12 conf: H. contortus DAF-12 receptor agonists, confirmation, cell-based, luminescence, HEK293, lit1-tk-luc, triplicate; shares compounds with hcDAF-12 act; HEK293 hcDAF-12 lit1-tk-luc reporter; % of Δ7-dafachronic acid response; activation, % at 6.8 µM; hit rate 61% among 3,400; AID 743032, 2013;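 active = mean activation across triplicate tests above the threshold derived from the earlier primary screen, cut at about 5.5% in these data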
hgDAF12 ag: H. glycines DAF-12 receptor agonists, confirmation, cell-based, luminescence, HEK293, GAL4-LBD fusion | activation, % at 6.8 µM | HEK293 GAL4-hgDAF12 luciferase reporter, agonist mode; percent of butyrate response | hit rate 80% among 3,300 | shares compounds with hgDAF12 agonist;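 active = mean activation over triplicate wells above the hit cutoff derived from the earlier primary screen, cut at about 11% in these data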
LXR ag 2: LXR agonists, Gal4 luciferase reporter, confirmation, counter-screen for hgDAF-12 agonist project, cell-based, luminescence, HEK293, H. glycines campaign; shares compounds with hgDAF12 agonist; 24 h; activation, % at 6.8 µM; 3,300 tested, under 10 active;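 active = mean activation of the triplicate above a set limit carried over from the primary screen, none filed active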
Of the large screens only hits and unclear results are named; the others gave an inactive call (follow-up assays come after a bar, where shown). Sampled rows, rich in hits. Any-hit rate of the full collection: about 5.7%.

COc1ccc(-c2sc3ccc(OC)cc3c2-c2ccc(OC)nc2)cc1	none
c1ccc2sc(Nc3nc4cc5c(cc4s3)OCO5)nc2c1	ssDAF-12 act 2.3, hgDAF12 agonist 18, AHR act 137, hcDAF-12 act 7.4, DAX1 inh-2 5.4 | DAX1 inh confirm 12 | SF1 mutant ctr 7.8 | LXR ag inactive | hcDAF12 conf 8.2 | hgDAF12 ag 17 | LXR ag 2 inactive
COC(=O)c1sc(NC(=S)NC(=O)c2cccc(C)c2)nc1C	none
CN(C)S(=O)(=O)c1cc(NC(=O)CNCc2ccc(F)cc2)ccc1Cl	none
CC1CCCC(C)N1C(=O)CSc1nnc(-c2cccs2)o1 (stereo not given)	hgDAF12 agonist 18, DAX1 inh-2 4.7 | DAX1 inh confirm 11 | SF1 mutant ctr 8.0 | hgDAF12 ag 17 | LXR ag 2 inactive
COc1ccc2nc(NC(=O)Nc3ccccc3)sc2c1	hgDAF12 agonist 22, hcDAF-12 act 8.1, DAX1 inh-2 11 | DAX1 inh confirm 14 | SF1 mutant ctr 8.8 | LXR ag inactive | hcDAF12 conf inactive | hgDAF12 ag 23 | LXR ag 2 inactive
O=C(Nc1c(-c2ccc(Cl)cc2)[nH][nH]c1=O)c1ccccc1Cl	none (no result: DAX1 inh-1, AHR act)
Cc1cc(F)ccc1-c1cc(C(=O)Nc2ccccc2)[nH]n1	ssDAF-12 act 1.5, hgDAF12 agonist 21, hcDAF-12 act 12, DAX1 inh-2 12 (no result: DAX1 inh-1, AHR act) | DAX1 inh confirm 15 | SF1 mutant ctr 5.8 | LXR ag inactive | hcDAF12 conf 14 | hgDAF12 ag 20 | LXR ag 2 inactive
O=C(Nc1nnc([C@@H]2C[C@H](O)[C@@H](CO)O2)s1)Nc1ccccc1F	hgDAF12 agonist 15, DAX1 inh-2 7.3 (no result: DAX1 inh-1, AHR act) | DAX1 inh confirm 7.2 | SF1 mutant ctr 3.4 | hgDAF12 ag 11 | LXR ag 2 inactive
COc1ccc(Br)cc1/C=N/n1c(-c2ccccc2)n[nH]c1=S	none
CCNC(=S)NNC(=O)c1cc(-c2ccc(OCC)cc2)nc2ccccc12	ssDAF-12 act 1.3, hgDAF12 agonist 15.8, hcDAF-12 act 9.0, DAX1 inh-2 7.7 | DAX1 inh confirm 16.7 | SF1 mutant ctr 8.6 | LXR ag inactive | hcDAF12 conf 11.7 | hgDAF12 ag 25.3 | LXR ag 2 inactive
O=C(NC1CC1)c1sc2cc(F)ccc2c1Cl	none
O=C1c2cccc3cccc(c23)C(=O)N1CCO	none (no result: AHR act)
CCC(=O)Nc1cc2nn(-c3ccc(OC)cc3)nc2cc1C	DAX1 inh-1 5.5, hgDAF12 agonist 15.6, DAX1 inh-2 5.1 | DAX1 inh confirm 13.1 | SF1 mutant ctr 3.3 | hgDAF12 ag 13.7 | LXR ag 2 inactive
COc1cccc(N/C=C/C(=O)c2ccc(Cl)cc2)c1	hgDAF12 agonist 19.9, hcDAF-12 act 7.1, DAX1 inh-2 6.1 | DAX1 inh confirm 17.2 | SF1 mutant ctr 6.6 | LXR ag inactive | hcDAF12 conf 8.7 | hgDAF12 ag 22.3 | LXR ag 2 inactive
Cc1cc(=O)[nH]c(N/N=C/c2cccs2)n1	none
Clc1ccc(/C=N/Nc2ccccn2)cc1	none
CCOc1ccc(/C=C\C(C)=N\O)cc1	hgDAF12 agonist 14, DAX1 inh-2 4.9 | DAX1 inh confirm 8.2 | SF1 mutant ctr 6.9 | hgDAF12 ag 13 | LXR ag 2 inactive
C(=N\Nc1nc2ccccc2s1)/c1ccc2c(c1)OCO2	ssDAF-12 act 4.5, hgDAF12 agonist 17, AHR act 112, hcDAF-12 act 17, DAX1 inh-2 8.2 | DAX1 inh confirm 19 | SF1 mutant ctr 12 | LXR ag inactive | hcDAF12 conf 9.6 | hgDAF12 ag 24 | LXR ag 2 inactive
CCOc1ccc(/C=N/Nc2ccccn2)cc1	hgDAF12 agonist 17, hcDAF-12 act 6.0, DAX1 inh-2 5.8 | DAX1 inh confirm 18 | SF1 mutant ctr 10 | hgDAF12 ag 19 | LXR ag 2 inactive
Cc1ccc(C(C#N)=Cc2ccc3c(c2)OCO3)cc1	hgDAF12 agonist 18.4, DAX1 inh-2 6.8 (no result: AHR act) | DAX1 inh confirm 10.9 | SF1 mutant ctr 5.0 | hgDAF12 ag 21.0 | LXR ag 2 inactive
CCOC(=O)C1=CCC(c2cc3ccccc3[nH]2)NC1 (stereo not given)	ssDAF-12 act 1.1, hgDAF12 agonist 15.5, hcDAF-12 act 8.0, DAX1 inh-2 5.7 (no result: DAX1 inh-1, AHR act) | DAX1 inh confirm 8.9 | SF1 mutant ctr 5.0 | LXR ag inactive | hcDAF12 conf 6.4 | hgDAF12 ag 19.1 | LXR ag 2 inactive
CN(C)c1ccc(P(=O)(Nc2ccccc2)N2CCOCC2)c(NC(=O)c2cccs2)c1 (stereo not given)	none
CN(Cc1ccco1)C(=O)[C@H](Cc1ccccc1)NC(=O)CC[C@H]1O[C@@H](n2ccc(=O)[nH]c2=O)[C@H](O)[C@@H]1O	none (no result: DAX1 inh-1, AHR act)
